In PMC10726135, “HNF4α isoforms regulate the circadian balance between carbohydrate and lipid metabolism in the liver” one finds binding signal data, which are given here for 42 sequences.

In all, about 18,000 sequences were measured (“log2 normalized intensity”: median about 0.39, highest 2% from about 6.6 on). This excerpt belongs to a sample that is enriched for the highest values.

In the experiment the target is T1, HNF4alpha2 (COS-7 nuclear extract) (Homo sapiens, UniProt P41235 1-474).
T1 sequence: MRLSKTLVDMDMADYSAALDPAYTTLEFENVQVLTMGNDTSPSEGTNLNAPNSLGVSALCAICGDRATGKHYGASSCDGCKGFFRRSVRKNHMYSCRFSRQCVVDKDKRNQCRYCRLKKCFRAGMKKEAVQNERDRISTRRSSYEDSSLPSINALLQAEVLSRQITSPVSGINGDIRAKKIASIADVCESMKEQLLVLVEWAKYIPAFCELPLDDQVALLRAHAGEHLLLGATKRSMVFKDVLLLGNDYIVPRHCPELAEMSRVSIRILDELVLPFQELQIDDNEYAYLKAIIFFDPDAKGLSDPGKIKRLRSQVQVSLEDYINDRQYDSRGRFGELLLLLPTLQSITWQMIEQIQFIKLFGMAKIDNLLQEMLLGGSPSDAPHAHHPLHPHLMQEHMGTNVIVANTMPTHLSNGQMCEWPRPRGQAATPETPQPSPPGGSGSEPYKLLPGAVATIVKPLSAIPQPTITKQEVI
Put plainly: protein-binding microarray; COS-7 nuclear extract on double-stranded Agilent 4x180k PBM; binding buffer, salt, pH and temperature not given in the material; high values mean tight binding. The following applies: chain copies: 2; label: 3' end of strand 1 on the slide; dsDNA, one strand shown. The essentials:
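COS-7 cells were transiently transfected by CaPO4 with an expression vector for a human HNF4α isoform, and nuclear extracts were prepared from them. The extracts were applied to a custom Agilent SurePrint G3 4x180k array of double-stranded ~60-nt oligonucleotides, with ~44,000 test sequences spotted in quadruplicate. An Agilent G2565CA scanner imaged bound HNF4α at 2-µm resolution. Binding signal is the background-corrected, normalized gProcessedSignal from Agilent software.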
Turning to “TATAAAGGTCAACTGCCCTCTCAAATTACAGCCTAGGGAGATTAGAGTATCGGTCGA”, the binding signal amounted to 1.51 log2 normalized intensity.
Regarding “CCTGACCTGCCCTTTGTCCCTCCTGCTAGTGCCTAGGGAGATTAGAGTATCGGTCGA”, the binding signal was 3.3 log2 normalized intensity.
As for “ATTTTCTCATCCCAGGGATAATGATAAAGAGCCTAGGGAGATTAGAGTATCGGTCGA”, the figure is -0.184 log2 normalized intensity; as for “GGGAAACACAGACTCCAAAGAATGGAAGGCGCCTAGGGAGATTAGAGTATCGGTCGA”, -0.871 log2 normalized intensity; as for “ATGACTCCAAAGTTCAAACTCTGAAAGCACGCCTAGGGAGATTAGAGTATCGGTCGA”, 2.34 log2 normalized intensity.
Next, “GTTCAATGCTTCAGTGAGCCTTGACCTTCAGCCTAGGGAGATTAGAGTATCGGTCGA”: 4.09 log2 normalized intensity.
Next, “ACACAGTACTTTGTACATGGGAATAGACATGCCTAGGGAGATTAGAGTATCGGTCGA”: 0.863 log2 normalized intensity; “GCCATCTGGTGGACTTTGCTCTGCTCATTTGCCTAGGGAGATTAGAGTATCGGTCGA”: 6.26 log2 normalized intensity; “GCCAGGACAAAGGTCCTGTGGCCTGGGGAGGCCTAGGGAGATTAGAGTATCGGTCGA”: 0.557 log2 normalized intensity.
With “TTGCACCAGTTTCTCAACAGACCCCTGAATGCCTAGGGAGATTAGAGTATCGGTCGA”, the binding signal worked out at 2.27 log2 normalized intensity.
As for “CAAATTGCTGACTTTCTGTGTCTTGGCAGTGCCTAGGGAGATTAGAGTATCGGTCGA”, the figure is 1.59 log2 normalized intensity; as for “AGAGAGTTCTATGGGATGACCTTTGAGCAAGCCTAGGGAGATTAGAGTATCGGTCGA”, 6.93 log2 normalized intensity; as for “AGATGGGGTGAACTTTGGACCACATATAGAGCCTAGGGAGATTAGAGTATCGGTCGA”, 7.14 log2 normalized intensity.
As for “GGGATGGACTTTGGCCCTCAGCCCAATGTGGCCTAGGGAGATTAGAGTATCGGTCGA”, the figure is 6.2 log2 normalized intensity; as for “CCTCCATTAACTAACCTTTGAACCAGATGGGCCTAGGGAGATTAGAGTATCGGTCGA”, 4.77 log2 normalized intensity; as for “TAGCTTTAGCCGGACTTTGTCCTTTGATTTGCCTAGGGAGATTAGAGTATCGGTCGA”, 6.43 log2 normalized intensity.
As for “CCGCGACAAGCGTCGCTGAGTGGAGGCCCAGCCTAGGGAGATTAGAGTATCGGTCGA”, the figure is -0.847 log2 normalized intensity; as for “CTCATGTGGTCCTAAGACTGACCTTTGATCGCCTAGGGAGATTAGAGTATCGGTCGA”, 10.1 log2 normalized intensity; as for “CAAACTTCTCCACTCTTCATAATTACCATTGCCTAGGGAGATTAGAGTATCGGTCGA”, 0.957 log2 normalized intensity.
With “ACTTCTGTCTCCAGAAATCAACCTTTGATCGCCTAGGGAGATTAGAGTATCGGTCGA”, the binding signal turned out to be 7.84 log2 normalized intensity.
As for “TTGAAGCTCCAAGATAGGAATGTACATAATGCCTAGGGAGATTAGAGTATCGGTCGA”, the figure is 1.11 log2 normalized intensity.
Next, “AAGAGACTTTGCCCTTTTTTTCTCTCCCCTGCCTAGGGAGATTAGAGTATCGGTCGA”: 3.42 log2 normalized intensity; “CCCAAGATGGATTGGGTCCACACATTCCTAGCCTAGGGAGATTAGAGTATCGGTCGA”: -0.811 log2 normalized intensity.
With “AAGAAGAGCTCAGTCACAGCAGTGGACTTTGCCTAGGGAGATTAGAGTATCGGTCGA”, the binding signal was determined as 6.61 log2 normalized intensity.
Next, “ATGTGGGGCGTGTGTTAGACTTTGGACCTGGCCTAGGGAGATTAGAGTATCGGTCGA”: 8.86 log2 normalized intensity; “GTCAGAGTGCTGCATGCAAAAAGGCTGACCGCCTAGGGAGATTAGAGTATCGGTCGA”: 1.41 log2 normalized intensity.
As for “TTCCTCCCACTCTGACATCCCCCTTTCTCTGCCTAGGGAGATTAGAGTATCGGTCGA”, the figure is 3.26 log2 normalized intensity.
On to “CAGCAGGGCACCGCCTCCACACCCCAGCCTGCCTAGGGAGATTAGAGTATCGGTCGA”, for which the binding signal was 3.03 log2 normalized intensity.
As for “AATCAACCTTTGATCGTTTGCATGCAGGGCGCCTAGGGAGATTAGAGTATCGGTCGA”, the figure is 3.25 log2 normalized intensity.
As for “AGTCCAGACAAGTCCCAAGTATTTTCAGCCGCCTAGGGAGATTAGAGTATCGGTCGA”, the figure is -0.962 log2 normalized intensity.
Next, “CCTTGCACTATTGACCCAGTGAAACAACACGCCTAGGGAGATTAGAGTATCGGTCGA”: 1.65 log2 normalized intensity; “TACCAAGGCTCAGAGGTCAAGTCACTGCTCGCCTAGGGAGATTAGAGTATCGGTCGA”: 2.57 log2 normalized intensity.
For the sequence “GCTGGTTGCCCCTTTGACCCTCGGGCCTCCGCCTAGGGAGATTAGAGTATCGGTCGA”, the binding signal was 5.62 log2 normalized intensity.
As for “GAACTGAAAGAGACCTTTGACATCACCTAAGCCTAGGGAGATTAGAGTATCGGTCGA”, the figure is 2.04 log2 normalized intensity.
Next, “CTTACTTGGCCTGTTTGCTGAAGGCCATGCGCCTAGGGAGATTAGAGTATCGGTCGA”: 0.0452 log2 normalized intensity.
Next, “GACATTCCTTCAGCGTGAACTTTGACATGAGCCTAGGGAGATTAGAGTATCGGTCGA”: 5.5 log2 normalized intensity.
In the case of “ATGGGATGACCTTTGAGCAATAGGAAATGGGCCTAGGGAGATTAGAGTATCGGTCGA”, the binding signal is 4.18 log2 normalized intensity.
As to “TTCCAGGGATGTTTGGCAGCTGAGGATTGTGCCTAGGGAGATTAGAGTATCGGTCGA”, the binding signal is 1.61 log2 normalized intensity.
As for “GTATTAACATGTAAATATGACCTTTGCTTTGCCTAGGGAGATTAGAGTATCGGTCGA”, the figure is 6.44 log2 normalized intensity; as for “TTCCTGAAGATCGCAGACTTTGGACTCTGCGCCTAGGGAGATTAGAGTATCGGTCGA”, 7.83 log2 normalized intensity; as for “TGGTATGCTAGAGTACTTGGACTTTAACCTGCCTAGGGAGATTAGAGTATCGGTCGA”, 9.48 log2 normalized intensity.
As for “TATCTTCGTATAGAAACAAGACAGAATGATGCCTAGGGAGATTAGAGTATCGGTCGA”, the figure is -0.775 log2 normalized intensity.
